Bioassay records: PubChem, several laboratories
The list is not random: actives were taken first. Their share in the collection is about 5.4%.
MIN6 prolif = MIN6 beta-cell proliferation induction; AID 2380; proliferation, % at 10 µM; 330,000 tested, 0.29% active; MIN6 cells proliferation, ATPlite luminescence, 48 h; cells starved in 0.2% serum; 100% = growth in 10% serum;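 active = compounds whose signal lies at least 3.5 SD above the mean of all wells on their plate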;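 note: 0% = DMSO-treated cells in low-serum medium and 100% = 10% serum control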
Granule exo inh = lytic granule exocytosis inhibition; inhibition, % at 10 µM; TALL-104 LAMP-1 surface exposure, flow cytometry; cells stimulated with thapsigargin and PMA; AID 651702; 360,000 tested, 0.66% active;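 active = inhibition above about 55%, limit read from the data; inconclusive = no clear call, values can overlap the other calls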
M18AAP inhibitor = PfM18AAP enzyme inhibition. recombinant PfM18AAP, H-Glu-NHMec fluorogenic cleavage. inhibition, % at 7.35 µM. 290,000 tested, 1.2% active;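 active = inhibition above the campaign mean inhibition over all tested compounds plus 3 SD, cut at about 28% in these data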;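 note: 0% = plate median of test compound wells and 100% = 2 mM ZnCl2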
SMARCA2 act = increases SMARCA2 function in MMTV reporter cells; MG213 cells, MMTV-luciferase reporter, dexamethasone, overnight; activation, % at 9.1 µM; 370,000 tested, 1% active; AID 652017; in the data active = activation above about 7.8%;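 note: 0% = vehicle wells and 100% = reference activator wells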
JMJD2C inh = human JMJD2C demethylase inhibition | Q9H3R0 | GST-JMJD2C(1-420) H3K9me3 demethylation, DELFIA europium | inhibition, % at 2.35 µM | 330,000 tested, 0.069% active | AID 2099;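 active = more than half of a compound's replicate wells show inhibition beyond 50%, single wells judged on their own value; inconclusive = some, but no more than half, of replicates pass 50% inhibition; inactive = no replicate passes 50% inhibition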;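 note: signal counts dimethyl H3K9 product captured on neutravidin plate; 0% = median of DMSO wells and 100% = 0.3 times that DMSO median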
ALR inh = human ALR oxidase inhibition via reduced H2O2 | inhibition, % (concentration not given with the values) | P55789 | 290,000 tested, 3.8% active | purified ALR, DTT oxidation, H2O2 HRP-luminol luminescence;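 active = mean replicate inhibition above about 79%, with every replicate also reaching it, limit read from the data; inconclusive = only one of the two criteria met; inactive = mean below limit and not every replicate reaching it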
Target sequence (P55789 whole entry, looked up): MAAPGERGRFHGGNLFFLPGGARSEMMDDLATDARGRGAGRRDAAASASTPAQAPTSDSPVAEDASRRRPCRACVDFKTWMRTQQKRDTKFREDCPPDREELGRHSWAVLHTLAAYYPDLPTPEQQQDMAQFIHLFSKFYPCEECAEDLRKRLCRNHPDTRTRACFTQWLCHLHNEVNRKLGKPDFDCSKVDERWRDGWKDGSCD
SMARCA2 act conf = SMARCA2 activation, confirmation screen; shares compounds with SMARCA2 act; MG213 cells, MMTV-luciferase with dexamethasone, luminescence, overnight; MG213 cells expressing E1A, Rb sequestered; DMSO wells 0%, reference activator 100%; activation, % at 9.1 µM; 3,500 tested, 30% active; AID 652260;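 active = activation above its plate's cutoff, the mean activation of tested wells plus 3 SD, cut at about 7.9% in these data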
GAL4-VP16 Luc = counter-screen for SMARCA2 activators: GAL4-VP16 luciferase reporter activation; HEK293 GAL4-VP16 pG5luc reporter, luciferase luminescence; scaled: DMSO wells 0%, SAHA wells 100%; activation, % at 9.1 µM; shares compounds with SMARCA2 act; AID 686939; 3,500 tested, 41% active;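 active = activation above the solvent-only control well mean plus 3 SD, averaged across control plates, cut at about 5.2% in these data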
* marks the source's active call; other numbers are inactive results; ? = inconclusive; / = no result given.

SMILES	MIN6 prolif	Granule exo inh	M18AAP inhibitor	SMARCA2 act	JMJD2C inh	ALR inh	SMARCA2 act conf	GAL4-VP16 Luc
Brc1ccc(-c2nnc(-c3ccccc3Br)o2)cc1	-3	-1	4	8.4*	1	15	6	13*
CN(C)c1ccc(Cl)c(NC(N)=S)c1	/	-1	/	8.2*	/	/	-2	0
O=C(COC(=O)Cc1ccc(S(=O)(=O)N2CCOCC2)s1)Nc1ccccc1	0	10	/	8.1*	6	-2	2	1
CCN(CC)c1ccc(/C=N/NC(=O)c2ccco2)cc1	/	6	-1	5	3	/	/	/
COc1cccc(-c2cnc3c(NC=O)cc(-c4cccc(C(=O)N(C)C)c4)cn23)c1	/	8	/	12*	/	/	7	5
COc1cccc(/C=N/N2CCOCC2)c1O	0	-1	-9	10*	10	55	4	3
Cn1c(/C=C/c2ccccc2)nc2ccccc21	-5	-5	2	8.9*	7	/	5	7.8*
CCOC(=O)CC(=O)CSc1nc2c(sc(=S)n2-c2ccc(C)c(C)c2)c(=O)[nH]1	-3	-13	0	-2	16	/	/	/
O=C(COc1ccccc1)Nc1cccc(-c2nc3ccccc3[nH]2)c1	-2	2	2	9.2*	0	1	6	4
O=C1NC(=Nc2ccc3ccccc3c2)S/C1=C/c1ccco1	-2	1	6	10*	14	-17	6	4
S=c1[nH]nc(C2CCCCC2)n1/N=C/c1ccccc1Cl	-1	-9	1	-1	2	/	/	/
N/C(=N\C(=O)OCc1ccccc1)N(CC#CC1=CCCCC1)CC1CC1	/	/	/	-3	/	/	/	/
CC1=CC(C)(C)NC(=S)N1c1ccc(C)cc1	-1	-2	-4	-2	11	-6	/	/
O=C(C1=C(O)C(=O)N(c2nccs2)C1c1ccccc1)c1cc2ccccc2o1 (stereo unspecified)	5	-7	13	14*	-4	96*	-1	3
C/C(=N\NC(=O)c1ccc2c(c1)OCO2)c1ccc(NC(=O)CCCC(=O)O)cc1	4	-3	-3	8.3*	-2	-14	-5	1
C=CCOc1c(Br)cc(CNn2c(C)n[nH]c2=S)cc1OCC	2	0	2	1	-7	7	/	/
CCN(C(=O)COC(=O)c1c(C)c(-c2ccccc2)nc2ccccc12)C1CCS(=O)(=O)C1 (stereo unspecified)	-1	29	-2	-2	-3	-8	/	/
Cc1ccc(-n2c(SCc3ccc(Cl)c(Cl)c3)nnc2-c2ccc(C(C)(C)C)cc2)cc1	/	/	/	-4	/	/	/	/
CCC(=O)N1C(Cc2ccccc2)COC1(C)C (stereo unspecified)	0	2	-5	8.9*	6	/	-3	1
O=C(NCC1COc2ccccc2O1)c1ccc(NC(=O)C(Cl)Cl)cc1 (stereo unspecified)	/	/	/	-1	/	/	/	/
COC(=O)c1ccc(-c2nc(-c3cccs3)no2)cc1	-3	3	-2	11*	/	-4	-4	8.1*
OC(c1ccccc1)(c1ccccc1)C1CCN(CCCOc2ccc(-c3ccncc3)cc2)CC1	/	/	/	5	/	/	/	/
CCOc1ccc(NC(=O)c2cnsn2)cc1	-3	0	5	8.1*	3	-9	14*	5
CCCCCc1cc(=O)oc2c(C(CCN3CCCC3)c3ccc(N(C)C)cc3)c(OC)cc(OC)c12 (stereo unspecified)	-8	-6	/	1	-8	/	/	/
O=C(/C=C/c1ccccc1[N+](=O)[O-])OCC(=O)c1ccccc1	-3	0	-2	10*	/	1	8.0*	2
CC(C(=O)OCC(=O)c1c(N)n(C)c(=O)n(C)c1=O)N1C(=O)c2ccccc2C1=O (stereo unspecified)	0	0	3	10*	-6	0	7	0
